Measured values from the supplement of paper PMC10849652.
The full data set covers some 7,900 targets. This sample favours those with a hit. About 0.6% of all pairs of compound and target were hits. Values without a mark were called inactive.

Experiments:
Assay in all cases: log2 fold change, soluble protein after heating vs DMSO (PISA); higher = thermal stabilisation; K562 cells, 10 uM, 30 min; active = over 0.2 and 3.5 SD of the protein, either way, in both replicates (recomputed)
[1] = compound: CC[C@@H]1C(=O)N(C)c2cnc(Nc3ccc(C(=O)NC4CCN(C)CC4)cc3OC)nc2N1C1CCCC1
Procedure, shortened: (§1)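 K562 cells at 2×10^6 cells/mL were treated with 10 μM compound for 30 min. Aliquots were heated for 3 min across 48°C-58°C, pooled, and extracted in PBS with 0.5% NP-40 at 4°C; soluble protein was the supernatant after 21,000xg for 90 min. Soluble protein was quantified by TMTpro 16plex LC-MS/MS with channel sums equalised, and reported as log2 fold change in thermal stability against DMSO controls, with values from duplicates.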

[2] = compound: CC[C@@H]1C(=O)N(C)c2cnc(Nc3ccc(C(=O)N[C@H]4CC[C@H](N5CCN(CC6CC6)CC5)CC4)cc3OC)nc2N1C(C)C [volasertib]
Procedure, shortened: as §1

[3] = compound: CC[C@H](C)N1C=C(C2=C(C=C(C=C21)C3=CN=C(C=C3)N4CCNCC4)C(=O)NCC5=C(C=C(NC5=O)C)C)C
Procedure, shortened: as §1

[4] = compound: CC[C@H](C)[C@@H](C(=O)N[C@@H]([C@@H](C)O)C(=O)N[C@@H](CC(C)C)C(=O)[C@]1(CO1)C)NC(=O)[C@H]([C@@H](C)CC)N(C)C(=O)C [epoxomicin]
Procedure, shortened: as §1

[5] = compound: CCn1c(C(=O)N(C2CC2)C2CC2)cc2c3c(ncn3C)c(Nc3cc(C)n(C)n3)nc21
Procedure, shortened: as §1

[6] = compound: CCn1cc(-c2ccnc3[nH]c(-c4cccc(CN(C)C)c4)cc23)c(-c2ccc(NC(=O)N(C)C)cc2)n1
Procedure, shortened: as §1

[7] = compound: CN(C)CC(=O)Nc1ccc2[nH]c(=O)c3ccccc3c2c1
Procedure, shortened: as §1

[8] = compound: CN(CCOC1=CC=C(C=C1)C[C@H]2C(=O)NC(=O)S2)C3=CC=CC=N3 (racemic) [rosiglitazone]
Procedure, shortened: as §1

[9] = compound: CN1C2=C(C3=C1C(=O)N(N=C3)CC4=CC(=CC=C4)N)SC(=C2)S(=O)C
Procedure, shortened: as §1

[10] = compound: CN1CCC(CNc2ccc3ncc(-c4cccc(OC(F)(F)F)c4)n3n2)CC1
Procedure, shortened: as §1

[11] = compound: CN1CCN(CCOc2cc(OC3CCOCC3)c3c(Nc4c(Cl)ccc5c4OCO5)ncnc3c2)CC1 [saracatinib]
Procedure, shortened: as §1

[12] = compound: CN1CCN(c2nc(C3=C(c4c[nH]c5ccccc45)C(=O)NC3=O)c3ccccc3n2)CC1 [sotrastaurin]
Procedure, shortened: as §1

[13] = compound: CN1CC[C@H](c2c(O)cc(O)c3c(=O)cc(-c4ccccc4Cl)oc23)[C@H](O)C1 [alvocidib]
Procedure, shortened: as §1

[14] = compound: CN1CCc2c(c3ccccc3n2Cc2ccc(C(=O)NO)cc2)C1 [Tubastatin A]
Procedure, shortened: as §1

[15] = compound: CNC(=O)C1=CC=CC=C1NC2=NC(=NC=C2Cl)NC3=C(C=C(C=C3)N4CCOCC4)OC
Procedure, shortened: as §1

[16] = compound: CNC(=O)c1ccc(Nc2ncc(C(F)(F)F)c(NCc3nccnc3N(C)S(C)(=O)=O)n2)cc1 [defactinib]
Procedure, shortened: as §1

[17] = compound: CNCc1ccc(-c2[nH]c3cc(F)cc4c3c2CCNC4=O)cc1 [rucaparib]
Procedure, shortened: as §1

[18] = compound: CNc1nc(-c2ccc3c(N)n[nH]c3c2)cc(N2C[C@@H](C(=O)NC3CCCCC3)CC[C@H]2C)n1
Procedure, shortened: as §1

[19] = compound: COC(=O)N[C@@H](C)CNc1nccc(-c2cn(C(C)C)nc2-c2cc(Cl)cc(NS(C)(=O)=O)c2F)n1 [encorafenib]
Procedure, shortened: as §1

[20] = compound: COC(=O)[C@H](CCSC)NC(=O)C1=C(C=C(C=C1)NC[C@H](CS)N)C2=CC=CC=C2
Procedure, shortened: as §1

Chain of UniProt Q9UBN7 (Q9UBN7 whole entry, looked up): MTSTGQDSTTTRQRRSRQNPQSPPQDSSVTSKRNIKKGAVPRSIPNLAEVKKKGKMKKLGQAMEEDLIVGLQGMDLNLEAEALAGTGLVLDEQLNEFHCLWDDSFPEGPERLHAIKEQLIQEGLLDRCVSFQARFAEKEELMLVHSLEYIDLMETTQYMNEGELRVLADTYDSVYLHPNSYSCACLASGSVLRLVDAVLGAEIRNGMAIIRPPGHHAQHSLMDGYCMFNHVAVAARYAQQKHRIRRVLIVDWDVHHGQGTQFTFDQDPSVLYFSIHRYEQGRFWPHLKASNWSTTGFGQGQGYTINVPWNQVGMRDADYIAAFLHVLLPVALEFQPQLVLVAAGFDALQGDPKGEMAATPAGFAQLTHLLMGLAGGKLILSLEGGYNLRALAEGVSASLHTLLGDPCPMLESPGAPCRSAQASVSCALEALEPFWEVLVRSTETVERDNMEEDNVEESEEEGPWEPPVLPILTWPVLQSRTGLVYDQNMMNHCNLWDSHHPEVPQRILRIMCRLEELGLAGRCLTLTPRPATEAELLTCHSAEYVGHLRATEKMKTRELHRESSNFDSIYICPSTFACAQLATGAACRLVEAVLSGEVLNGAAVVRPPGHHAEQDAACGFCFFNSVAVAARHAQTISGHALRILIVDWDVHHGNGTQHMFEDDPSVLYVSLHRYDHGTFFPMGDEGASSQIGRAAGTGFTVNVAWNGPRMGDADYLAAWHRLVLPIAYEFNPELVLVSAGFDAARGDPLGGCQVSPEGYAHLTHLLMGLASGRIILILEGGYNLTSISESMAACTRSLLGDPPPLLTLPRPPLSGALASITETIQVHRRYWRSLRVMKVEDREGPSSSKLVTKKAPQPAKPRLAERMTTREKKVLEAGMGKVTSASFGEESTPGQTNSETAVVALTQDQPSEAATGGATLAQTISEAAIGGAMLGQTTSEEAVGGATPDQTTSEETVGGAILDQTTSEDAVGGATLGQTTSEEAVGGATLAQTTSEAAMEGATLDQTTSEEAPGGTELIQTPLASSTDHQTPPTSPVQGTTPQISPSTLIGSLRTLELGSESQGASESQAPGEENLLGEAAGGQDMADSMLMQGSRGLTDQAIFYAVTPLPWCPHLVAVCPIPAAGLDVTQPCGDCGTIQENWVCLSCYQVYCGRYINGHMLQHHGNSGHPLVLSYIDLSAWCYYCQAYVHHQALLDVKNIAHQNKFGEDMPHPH
Chain of UniProt P08754 (P08754 whole entry, looked up): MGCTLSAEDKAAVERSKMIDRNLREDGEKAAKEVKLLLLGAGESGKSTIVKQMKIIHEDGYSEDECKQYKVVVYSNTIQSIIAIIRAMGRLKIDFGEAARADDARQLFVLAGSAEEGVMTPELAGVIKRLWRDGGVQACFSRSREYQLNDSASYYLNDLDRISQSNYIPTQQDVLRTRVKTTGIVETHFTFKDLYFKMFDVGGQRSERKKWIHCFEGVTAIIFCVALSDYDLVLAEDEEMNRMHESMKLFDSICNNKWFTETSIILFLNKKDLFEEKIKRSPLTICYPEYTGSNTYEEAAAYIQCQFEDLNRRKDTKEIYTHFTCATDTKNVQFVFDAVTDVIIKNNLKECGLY
Chain of UniProt Q02790 (Q02790 whole entry, looked up): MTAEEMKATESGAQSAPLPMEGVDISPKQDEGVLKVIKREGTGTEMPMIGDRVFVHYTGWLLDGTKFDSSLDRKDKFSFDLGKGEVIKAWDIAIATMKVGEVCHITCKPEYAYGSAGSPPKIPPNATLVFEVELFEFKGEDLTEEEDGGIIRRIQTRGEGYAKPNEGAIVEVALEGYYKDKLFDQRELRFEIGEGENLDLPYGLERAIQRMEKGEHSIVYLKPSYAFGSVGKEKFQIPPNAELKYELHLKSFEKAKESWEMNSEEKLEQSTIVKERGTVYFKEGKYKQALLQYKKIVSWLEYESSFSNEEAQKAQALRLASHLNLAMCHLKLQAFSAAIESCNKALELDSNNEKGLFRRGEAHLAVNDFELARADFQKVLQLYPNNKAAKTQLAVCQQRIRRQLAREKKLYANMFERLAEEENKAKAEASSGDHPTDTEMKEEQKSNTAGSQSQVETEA
Chain of UniProt P23434 (P23434 whole entry, looked up): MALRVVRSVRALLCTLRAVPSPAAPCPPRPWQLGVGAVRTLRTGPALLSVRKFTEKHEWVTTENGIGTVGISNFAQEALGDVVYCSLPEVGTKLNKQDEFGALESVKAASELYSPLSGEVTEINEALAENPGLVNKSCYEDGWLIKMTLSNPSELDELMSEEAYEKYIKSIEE
Chain of UniProt P21333 (P21333 whole entry, looked up): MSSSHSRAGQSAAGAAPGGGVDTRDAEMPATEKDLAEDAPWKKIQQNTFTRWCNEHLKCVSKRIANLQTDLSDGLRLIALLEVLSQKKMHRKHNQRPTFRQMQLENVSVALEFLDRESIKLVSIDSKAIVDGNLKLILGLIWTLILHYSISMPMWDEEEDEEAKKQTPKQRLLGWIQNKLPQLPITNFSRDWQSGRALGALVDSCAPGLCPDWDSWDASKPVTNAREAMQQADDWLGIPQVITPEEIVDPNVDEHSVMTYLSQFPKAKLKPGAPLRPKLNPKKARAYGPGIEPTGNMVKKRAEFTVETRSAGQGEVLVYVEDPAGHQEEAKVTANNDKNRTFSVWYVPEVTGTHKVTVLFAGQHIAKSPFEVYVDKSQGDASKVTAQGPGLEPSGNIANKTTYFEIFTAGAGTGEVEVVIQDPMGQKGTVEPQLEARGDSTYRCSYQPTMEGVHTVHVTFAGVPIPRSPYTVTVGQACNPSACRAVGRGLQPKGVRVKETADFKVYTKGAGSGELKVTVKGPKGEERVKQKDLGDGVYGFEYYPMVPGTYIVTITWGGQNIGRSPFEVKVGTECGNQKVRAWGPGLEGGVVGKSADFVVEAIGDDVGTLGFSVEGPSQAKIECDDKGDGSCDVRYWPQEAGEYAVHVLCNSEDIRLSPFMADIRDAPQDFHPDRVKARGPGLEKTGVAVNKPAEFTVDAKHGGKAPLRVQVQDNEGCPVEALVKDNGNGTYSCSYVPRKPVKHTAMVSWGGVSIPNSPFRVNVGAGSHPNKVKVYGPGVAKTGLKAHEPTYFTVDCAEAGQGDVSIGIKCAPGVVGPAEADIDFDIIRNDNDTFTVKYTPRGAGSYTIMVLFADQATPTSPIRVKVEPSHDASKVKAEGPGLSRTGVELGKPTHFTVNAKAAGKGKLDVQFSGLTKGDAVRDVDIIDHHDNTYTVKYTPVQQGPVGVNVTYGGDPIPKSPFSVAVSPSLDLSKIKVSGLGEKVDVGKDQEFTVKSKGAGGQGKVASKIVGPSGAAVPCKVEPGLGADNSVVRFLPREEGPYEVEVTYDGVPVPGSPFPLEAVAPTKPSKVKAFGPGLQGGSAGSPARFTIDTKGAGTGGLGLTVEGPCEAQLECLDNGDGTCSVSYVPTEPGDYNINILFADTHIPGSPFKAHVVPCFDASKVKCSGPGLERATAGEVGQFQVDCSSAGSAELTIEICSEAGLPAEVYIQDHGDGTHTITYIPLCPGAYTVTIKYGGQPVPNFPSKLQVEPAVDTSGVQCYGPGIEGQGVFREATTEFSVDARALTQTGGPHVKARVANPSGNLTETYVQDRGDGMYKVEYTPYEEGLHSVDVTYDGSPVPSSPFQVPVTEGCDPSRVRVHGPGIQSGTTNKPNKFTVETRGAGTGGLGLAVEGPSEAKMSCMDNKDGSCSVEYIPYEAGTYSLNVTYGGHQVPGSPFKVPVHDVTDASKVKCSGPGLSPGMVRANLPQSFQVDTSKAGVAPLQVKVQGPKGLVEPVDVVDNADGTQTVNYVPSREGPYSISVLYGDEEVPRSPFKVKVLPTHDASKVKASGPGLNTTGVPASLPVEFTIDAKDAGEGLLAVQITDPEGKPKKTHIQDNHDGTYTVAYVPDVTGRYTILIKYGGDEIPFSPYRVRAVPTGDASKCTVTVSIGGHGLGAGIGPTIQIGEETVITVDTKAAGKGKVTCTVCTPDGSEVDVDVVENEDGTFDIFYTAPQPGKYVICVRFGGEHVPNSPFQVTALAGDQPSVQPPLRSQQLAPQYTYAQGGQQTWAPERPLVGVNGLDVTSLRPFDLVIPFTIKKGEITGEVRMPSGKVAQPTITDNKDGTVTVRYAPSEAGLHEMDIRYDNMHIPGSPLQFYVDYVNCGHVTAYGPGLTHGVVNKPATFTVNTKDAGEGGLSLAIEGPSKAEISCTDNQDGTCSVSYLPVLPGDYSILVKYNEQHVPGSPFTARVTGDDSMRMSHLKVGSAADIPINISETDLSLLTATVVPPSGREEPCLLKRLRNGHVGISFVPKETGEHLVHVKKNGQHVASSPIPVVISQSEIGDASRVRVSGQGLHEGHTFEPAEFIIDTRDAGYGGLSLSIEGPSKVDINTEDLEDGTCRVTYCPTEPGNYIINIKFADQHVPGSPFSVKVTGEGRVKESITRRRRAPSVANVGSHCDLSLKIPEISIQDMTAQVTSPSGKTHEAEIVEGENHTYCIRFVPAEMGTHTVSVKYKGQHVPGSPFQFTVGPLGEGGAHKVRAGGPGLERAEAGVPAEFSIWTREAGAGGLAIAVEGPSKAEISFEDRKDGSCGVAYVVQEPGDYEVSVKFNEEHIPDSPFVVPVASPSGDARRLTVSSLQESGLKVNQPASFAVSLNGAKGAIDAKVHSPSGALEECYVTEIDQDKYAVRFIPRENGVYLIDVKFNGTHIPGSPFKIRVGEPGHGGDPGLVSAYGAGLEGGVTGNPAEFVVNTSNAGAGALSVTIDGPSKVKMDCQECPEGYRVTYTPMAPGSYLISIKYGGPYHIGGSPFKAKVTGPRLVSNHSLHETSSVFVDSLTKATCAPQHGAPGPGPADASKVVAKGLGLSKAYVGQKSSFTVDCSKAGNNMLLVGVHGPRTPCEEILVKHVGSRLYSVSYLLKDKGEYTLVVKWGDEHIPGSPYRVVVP
Chain of UniProt Q00688 (Q00688 whole entry, looked up): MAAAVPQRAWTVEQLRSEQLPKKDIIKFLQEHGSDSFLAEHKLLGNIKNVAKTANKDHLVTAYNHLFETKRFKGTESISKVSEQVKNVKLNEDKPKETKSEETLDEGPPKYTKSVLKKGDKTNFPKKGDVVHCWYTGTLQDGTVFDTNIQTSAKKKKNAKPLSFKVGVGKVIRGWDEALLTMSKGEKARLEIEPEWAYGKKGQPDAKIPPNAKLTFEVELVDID

| Target | log2 fold change [1] | log2 fold change [2] | log2 fold change [3] | log2 fold change [4] | log2 fold change [5] | log2 fold change [6] | log2 fold change [7] | log2 fold change [8] | log2 fold change [9] | log2 fold change [10] | log2 fold change [11] | log2 fold change [12] | log2 fold change [13] | log2 fold change [14] | log2 fold change [15] | log2 fold change [16] | log2 fold change [17] | log2 fold change [18] | log2 fold change [19] | log2 fold change [20] |
| --- | --- | --- | --- | --- | --- | --- | --- | --- | --- | --- | --- | --- | --- | --- | --- | --- | --- | --- | --- | --- |
| FLNA (UniProt P21333) | -0.121 | -0.375 (active) | 0.078 | 0.063 | -0.074 | -0.004 | 0.029 | 0.019 | 0.052 | -0.12 | -0.076 | -0.161 | -0.017 | 0.052 | 0.106 | -0.042 | 0.1 | 0.017 | 0.089 | -0.053 |
| GTF2A2 (UniProt P52657) | 0.053 | 0.097 | -0.07 | 0.036 | 0.03 | 0.025 | -0.03 | 0.003 | -0.046 | -0.031 | 0.034 | 0.018 | -0.003 | 0.026 | -0.031 | -0.025 | -0.061 | -0.025 | -0.022 | 0.018 |
| HPCAL1 (UniProt P37235) | -0.076 | -0.065 | -0.028 | 0.048 | 0.003 | 0.039 | 0.019 | 0.005 | -0.029 | -0.032 | 0.011 | 0.017 | -0.004 | -0.085 | 0.048 | -0.008 | 0.013 | -0.107 | -0.014 | -0.025 |
| FKBP3 (UniProt Q00688) | 0.006 | 0.075 | 0.03 | 0.037 | 0 | -0.001 | 0.001 | -0.002 | -0.065 | 0.015 | -0.006 | 0 | -0.004 | 0.017 | 0 | -0.024 | -0.052 | 0.01 | 0.012 | 0.033 |
| HDAC6 (UniProt Q9UBN7) | 0.013 | 0.005 | 0.014 | -0.069 | -0.074 | -0.157 | 0.068 | -0.065 | 0.058 | -0.04 | -0.067 | -0.013 | -0.009 | 1.01 (active) | -0.037 | -0.028 | -0.028 | 0.09 | -0.135 | -0.014 |
| HNRNPF (UniProt P52597) | -0.049 | -0.587 (active) | 0.128 | 0.009 | -0.066 | -0.027 | 0.051 | 0.037 | 0.052 | -0.153 | -0.042 | -0.121 | -0.088 | 0.086 | 0.004 | -0.253 | 0.098 | 0.004 | 0.119 | -0.06 |
| HNRNPK isoform 2 (UniProt P61978) | -0.143 | -0.271 (active) | 0.062 | 0.003 | -0.027 | -0.027 | 0 | 0.022 | -0.01 | -0.216 (active) | -0.057 | -0.037 | -0.155 | 0.064 | -0.017 | -0.228 (active) | -0.053 | 0.015 | 0.028 | 0.003 |
| GNAI3 (UniProt P08754) | 0.089 | 0.147 | -0.011 | 0.014 | 0.036 | -0.071 | -0.012 | -0.101 | -0.046 | 0.075 | 0.063 | -0.011 | -0.02 | 0.046 | 0.093 | -0.041 | -0.009 | 0.025 | -0.004 | -0.003 |
| GTF3C4 (UniProt Q9UKN8) | -0.002 | -0.263 (active) | 0.001 | -0.001 | -0.003 | -0.003 | -0.024 | 0.012 | 0.007 | 0 | 0.06 | 0.021 | -0.03 | -0.009 | -0.005 | -0.081 | 0.029 | -0.001 | 0.043 | -0.01 |
| FKBP4 (UniProt Q02790) | -0.066 | -0.136 | 0.07 | 0.033 | -0.01 | -0.051 | 0.019 | 0.042 | -0.04 | -0.119 | -0.048 | -0.022 | -0.092 | -0.009 | 0.032 | -0.055 | 0.016 | 0.05 | 0.026 | -0.036 |
| GUSB (UniProt P08236) | -0.104 | 0.067 | 0.354 | -0.053 | -0.151 | -0.026 | -0.001 | -0.041 | -0.028 | 0.001 | 0.03 | -0.004 | 0.021 | -0.054 | 0.045 | -0.055 | 0.048 | -0.039 | 0.128 | 0.029 |
| GCSH (UniProt P23434) | 0.055 | 0.065 | -0.078 | 0.005 | 0.05 | 0.023 | 0.028 | 0.053 | 0.012 | -0.338 (active) | -0.024 | 0.057 | 0.009 | -0.017 | 0.021 | -0.01 | -0.012 | -0.004 | -0.028 | -0.008 |
| FBXO6 (UniProt Q9NRD1) | 0.683 (active) | 0.696 (active) | 0.096 | -0.029 | -0.037 | -0.038 | 0.036 | 0.006 | 0.005 | 0.366 (active) | 0.042 | -0.085 | -0.092 | -0.016 | 0.031 | -0.038 | -0.064 | 0.011 | 0.033 | -0.099 |
| FANCI (UniProt Q9NVI1) | -0.277 (active) | -0.159 | 0.127 | -0.077 | -0.022 | -0.093 | 0.072 | 0.066 | -0.013 | -0.188 | -0.022 | -0.099 | -0.13 | -0.103 | -0.111 | -0.179 | 0.041 | -0.002 | 0.003 | -0.02 |
| HADHA (UniProt P40939) | 0.03 | 0.469 | 0.107 | 0.055 | 0.231 | -0.233 | 0.023 | -0.019 | -0.053 | -0.334 | -0.102 | 0.032 | -0.238 | 0.05 | 0.044 | -0.19 | 0.177 | 0.595 (active) | -0.024 | -0.191 |
| FDPS (UniProt P14324) | -0.059 | -0.191 | 0.075 | 0.028 | -0.054 | -0.277 | 0.111 | 0.235 | -0.034 | -0.608 (active) | -0.151 | -0.041 | -0.057 | 0.062 | -0.097 | -0.032 | -0.112 | 0.237 | 0.137 | -0.118 |
